SW480 rereplic: A quantitative high throughput screen for small molecules that induce DNA re-replication in SW480 colon adenocarcinoma cells; SW480 DNA re-replication, Hoechst DNA content imaging, 48 h; Potency, µM (series often up to 46.1 µM), without a hit: at the highest dose re-replication activation, hits mostly activators; actives 1.8% (n = 340,000); AID 624297, 2012; further: % of control where 0% means no effect; nearly all actives have a fitted effect of over 55% in size
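Image-based read-out: total Hoechst fluorescence of nuclei (405 nm excitation, 500-530 nm emission), with hits raising the fraction of high-intensity nuclei. SW480 colon cells incubated 48 hr with compounds at 37 C.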
HT1080NT lethal: qHTS for induction of synthetic lethality in tumor cells producing 2HG: qHTS for the HT-1080-NT fibrosarcoma cell line | AID 686970, 2013 | Potency, µM (top dose mostly 46.1 µM), for inactives: top-dose activity, negative = less viability, actives largely listed as cytotoxic | actives 1.6% (n = 360,000) | HT-1080-NT fibrosarcoma viability, CellTiter-Glo ATP luminescence, 48 h;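 further: NT is the 2HG producing partner of a matched IDH1 knockdown line; 0% = DMSO-treated cells and -100% = media-only wells without cells; nearly all actives have a fitted effect of over 55% in size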
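Toxicity toward the 2HG-producing NT line was scored as %Activity, normalised to DMSO and no-cell wells, from CellTiter-Glo luminescence after 48 hours' treatment.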
KB-V1 MDR tox: qHTS assay for MDR1-selective chemotherapeutics: Primary screen using the drug-selected MDR subline cells KB-V1; KB-V1 MDR cells viability, CellTiter-Glo, 72 h; Potency, µM (top dose mostly 46.1 µM), hits mostly cytotoxic; actives 3.4% (n = 400,000); AID 1347076, 2019; further: on the % scale 0 is the no-effect control and ±100 the full control effect; nearly all actives have a fitted effect of over 60% in size
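Cytotoxicity via CellTiter-Glo luminescence after 72 h compound exposure at 37 degrees C. Cells: drug-selected KB-V1 line, DMEM phenol-red free plus 10% FBS. Compounds tested at multiple concentrations; normalized data fitted to concentration-effect curves.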
KB-3-1 tox: qHTS assay for MDR1-selective chemotherapeutics: Primary screen using the parental adenocarcinoma cell KB-3-1; KB-3-1 viability, CellTiter-Glo ATP luminescence, 72 h; Potency, µM (series often up to 46.1 µM), most hits filed as cytotoxic; actives 1.4% (n = 400,000); AID 1347075, 2019; further: on the % scale 0 is the no-effect control and ±100 the full control effect; nearly all actives have a fitted effect of over 60% in size
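KB-3-1 parental drug-naive adenocarcinoma cells in DMEM/10% FBS, incubated 72 h at 37 C with pin-transferred compounds across a concentration series. Viability by CellTiter-Glo luminescence; concentration-response curves fitted after normalization.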
HT1080 IDH1KD tx: qHTS for induction of synthetic lethality in tumor cells producing 2HG: qHTS for the HT-1080-IDH1KD cell line | HT-1080 IDH1 knockdown viability, ATP luminescence, 48 h | Potency, µM (series often up to 46.1 µM), without a hit: top-dose activity, negative = toxicity, actives largely listed as cytotoxic | actives 2% (n = 360,000);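 further: 0% = DMSO wells and -100% = cell-free medium wells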
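CellTiter-Glo luminescence after 48 h compound exposure at 37 degrees C of IDH1-knockdown HT-1080 cells in 5% FBS RPMI. %Activity scaled between DMSO wells and cell-free media wells, with curves fitted and assigned curve classes.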
MCF10A rereplic: A quantitative high throughput screen for small molecules that induce DNA re-replication in MCF 10a normal breast cells; Potency, µM (top dose mostly 46.1 µM), inactives show at the highest dose activity, positive = re-replication, hits mostly activators; AID 624296, 2012; actives 2.9% (n = 350,000); MCF 10A DNA re-replication, Hoechst nuclear intensity, 48 h; further: % of control where 0% means no effect; nearly all actives have a fitted effect of over 50% in size
* marks the source's active call; other numbers are inactive results; i = inactive; ? = inconclusive; . = not tested or not shown; [ ] = remark or other dose. An excerpt weighted towards active compounds, which were near 7.9% of everything screened. The call rests on the fitted dose curve; in most records, active means well fitted curve in the direction sought with a large enough effect; inconclusive means small, poorly fitted or top-dose-only effect, or another doubt; inactive means no such curve, though single readings can be large; an effect the other way counts as inactive or inconclusive. Potency means the concentration at half of the fitted maximal effect.

SMILES	SW480 rereplic	HT1080NT lethal	KB-V1 MDR tox	KB-3-1 tox	HT1080 IDH1KD tx	MCF10A rereplic
COc1ccc2c(c1)c(CC(=O)Nc1c(C)cccc1C)c(C)n2C(=O)c1ccc(Cl)cc1	.	.	i	i	.	.
COc1ccc(NC(=O)c2cc(C)on2)cc1OC	-12%	8%	i	i	-4%	0%
CC(C)c1cc(C(=O)N2CCCC(CCC(=O)NCc3ccccc3F)C2)n(C)n1 (stereo not given)	-3%	-8%	9.2µM*	?	-12%	-2%
Cc1cc(NC(=O)CSc2nnc(CNC(=O)c3ccc(F)cc3)o2)no1	-24%	0%	i	i	18%	-3%
O=C(c1ccco1)[C@@H]1[C@@H]2C(=O)N(c3ccccc3)C(=O)[C@@H]2C2c3ccccc3C=CN21 (stereo not given in full)	-2%	4%	i	i	-17%	-1%
COc1ccc(-c2ccc3oc(-c4ccsc4)cc(=O)c3c2)cc1F	-3%	12%	?	i	15%	20%
N#Cc1c(/N=C/N2CCOCC2)sc2c1CCCCC2	2%	0%	i	i	-13%	2%
CCOc1ccc(C(=O)N2CCC(C(=O)c3ccc4c(c3)OCCO4)CC2)cc1	6%	0%	4.1µM*	i	-5%	21%
Cn1ncc2c(NCCc3ccccc3)nc(Cl)nc21	-3%	-10%	4.6µM*	?	-22%	10%
NNc1nc2c(-c3cccc(C(F)(F)F)c3)nnn2c2ccccc12	3.7µM*	21µM*	?	?	21µM*	2.9µM*
CC(=O)c1sc(NC(=O)C=C(C)C)nc1C	4%	-1%	i	i	-12%	11%
COc1cccc(C2=CC(c3cccc(OC)c3OC)n3nnnc3N2)c1 (stereo not given)	1%[9.22 µM]	?	?	i	16µM*	8.9µM*
COc1ccc2c(c1)CC(=O)NC=C2	-5%	12%	i	i	6%	0%
CCC(=O)c1ccc(N2CCN(C(=O)c3cccs3)CC2)c(F)c1	?	-1%	i	i	-1%	6.5µM*
Cc1ccc(C)c(Cn2c(C(C)NC(=O)c3ccc(F)cc3)nc3ccccc32)c1 (stereo not given)	.	.	i	i	.	.
COc1cccc2c1C(CCCC(=O)O)CCC2 (stereo not given)	-5%	0%	i	i	4%	-1%
O=C(COc1ccccc1)NCC(=O)Nc1cccc2ccccc12	2%	-2%	18µM*	?	-3%	-56%
O=C(C[N+]1(CC#Cc2ccccc2)CCCCC1)c1ccc(Cl)cc1	-1%	-7%	i	i	-6%	2%
COCCNC(=O)C(c1ccc(OC)cc1)N(CCOC)C(=O)CCC(=O)Nc1nccs1 (stereo not given)	-4%	19%	i	i	6%	-17%
COc1ccc2c(c1OC)OCC2C (stereo not given)	8%	3%	15µM*	?	8%	?
Cc1cc(C)cc(OCC(=O)N(Cc2cccs2)C2CCS(=O)(=O)C2)c1 (stereo not given)	0%	-3%	8.2µM*	i	-2%	1%
Cc1c(NC(=O)C(C)OC(=O)c2cc(-c3cccc4ccccc34)nc3ccccc23)c(=O)n(-c2ccccc2)n1C (stereo not given)	-53%	-7%	9.2µM*	i	-2%	?
CCS(=O)(=O)N1Cc2ccccc2CC1C(=O)Nc1nc2ccccc2s1 (stereo not given)	1%	-13%	16µM*	i	-4%	17%
CCCCC(=O)NNC(=S)NCc1ccccc1	-7%	5%	?	i	11%	-2%
Cc1cc(C)n(-c2nc3ccccc3nc2N2CCOCC2)n1	-3%	4%	i	i	2%	-2%
SMILES	SW480 rereplic	HT1080NT lethal	KB-V1 MDR tox	KB-3-1 tox	HT1080 IDH1KD tx	MCF10A rereplic
CS(=O)(=O)c1ccc(Nc2nc(C(N)Cc3ccc(F)cc3)cs2)cc1 (stereo not given)	.	-30%	i	i	-29%	.
CCOc1ccc(CCNC(=O)COC(=O)COc2ccc(C(=O)CC)cc2)cc1OCC	-1%	15%	i	i	15%	5%
Cc1ccc2nc(NNC(=O)c3ccc(S(=O)(=O)N4CCc5ccccc5C4)cc3)sc2c1	?	?	i	?	4.6µM*	9.2µM*
Cc1cccc(CNC(=O)c2sc(=O)n(Cc3ccc(S(C)(=O)=O)cc3)c2C)c1	.	-6%	15µM*	?	?	.
CCN(CC)c1nc(-c2ccccc2Cl)c2cc(Br)ccc2n1	.	.	i	i	.	.
COc1ccc(C(NC(=O)CC(C)C)c2c(O)ccc3ccccc23)cc1 (stereo not given)	3%	?	i	?	?	?
C=CCn1c(SCc2ccc(C(=O)Nc3nccs3)cc2)nnc1-c1ccc(C)c(Cl)c1	?	-21%	5.2µM*	?	?	10µM*
c1ccc(Nc2nc(NCC3CCCO3)c3ccccc3n2)cc1 (stereo not given)	?	23µM*	21µM*	16µM*	18µM*	?
CN1CCN(c2nc(-c3ccccc3)nc(-c3ccc(F)cc3)c2C#N)CC1	?	-1%	i	i	4%	?
Cc1ccc(-c2cc(C(F)F)n3ncc(C(=O)Nc4c(C)nn(Cc5ccccc5Cl)c4C)c3n2)cc1	1%	-27%	?	16µM*	9%	22%[9.22 µM]
Cc1cccc(C)c1NC(=O)COC(=O)c1ccc(N2CCCC2)c([N+](=O)[O-])c1	1%	8%	i	i	11%	-1%
COc1cccc(C(=O)N/N=C(/c2ccccc2)c2ccccn2)c1	?	?	i	?	0.89µM*	?
COc1ccc(/C=N/NC(=O)c2ccc(COCC(F)(F)C(F)F)cc2)cc1	-19%	4%	?	i	-8%	-28%
Cc1ccc(S(=O)(=O)NCc2ccc(C(=O)N3CCN(c4ccccc4)CC3)cc2)cc1	1%	-12%	i	i	?	15%
COc1ccc(NC(=O)c2ccccc2NS(=O)(=O)c2ccc(CNC(C)=O)cc2)c(OC)c1	-41%	13µM*	i	?	?	5.2µM*
